FAK blocker: FAK (human) kinase inhibition. Q05397. biochemical FAK kinase activity assay. inhibition, %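 (tested at 7 µM)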. hit rate 0.84% among 97,000. AID 727;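 note: 0% = DMSO and 100% = reference compound high control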
sdo1 growth: compounds rescuing growth of sdo1-depleted yeast, bone marrow failure model | hit rate 0.21% among 140,000 | S. cerevisiae sdo1-depleted JHY4D growth rescue, OD600 30 h; stronger effect = higher value; pdr5 snq2 efflux-pump mutant strain | z-score at 10 µM;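 active = z-score above 3 at both the 24 hr and the 30 hr optical density reads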;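 note: z-score against mean and SD of all compound wells on the same plate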
S1P2 ag: S1P2 (human) receptor agonism; O95136; S1P2-expressing cell line, agonist reporter read-out; activation, % at 4.5 µM; hit rate 0.46% among 97,000; AID 729; in the data active = activation above about 16%;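 note: 0% = vehicle low control and 100% = maximal reference agonist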
GALR2 blocker: blocks the human galanin receptor 2; O43603; GALR2-expressing cells, antagonist mode; inhibition, % at 4 µM; hit rate 0.39% among 140,000; AID 828; in the data active = inhibition above about 27%;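 note: cells stimulated with galanin 1-16 at roughly its EC80; 0% = agonist challenge control and 100% = basal control without agonist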
Target sequence (O43603 whole entry, looked up): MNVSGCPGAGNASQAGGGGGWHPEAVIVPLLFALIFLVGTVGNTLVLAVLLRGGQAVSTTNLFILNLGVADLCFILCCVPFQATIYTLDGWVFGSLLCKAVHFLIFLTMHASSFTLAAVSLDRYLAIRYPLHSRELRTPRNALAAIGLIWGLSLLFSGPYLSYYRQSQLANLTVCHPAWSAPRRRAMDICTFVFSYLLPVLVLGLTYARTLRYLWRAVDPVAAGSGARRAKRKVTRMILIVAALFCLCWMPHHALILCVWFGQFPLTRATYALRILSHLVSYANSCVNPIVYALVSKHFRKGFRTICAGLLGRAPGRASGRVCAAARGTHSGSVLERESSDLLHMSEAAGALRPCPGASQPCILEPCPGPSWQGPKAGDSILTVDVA
S1P2 antag: antagonists of human S1P2 receptor; O95136; cell-based S1P2 antagonist assay, inhibition at 5 uM; inhibition, % at 5 µM; hit rate 0.21% among 97,000; AID 736; in the data active = inhibition above about 45%;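 note: CRE beta-lactamase reporter cells expressing human S1P2 stimulated with S1P; 0% = agonist at EC80 alone and 100% = agonist plus reference antagonist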
GALR2 ag: activates the human galanin receptor 2; O43603; GALR2-expressing cells, agonist activation read-out; activation, % (no concentration beside the values); hit rate 0.48% among 140,000; in the data active = activation above about 5%, passing the limit was not always enough;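 note: 0% = vehicle buffer wells and 100% = reference agonist at full effect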
FAK inh conf: FAK (human) inhibition confirmed; shares compounds with FAK blocker; FAK kinase biochemical inhibition assay; inhibition, % at 7 µM; hit rate 28% among 750; AID 794
The depositor's hits bear a star; x = no result given. This is a sample that favours compounds with a hit; in the whole collection about 1.9% have one here. Cut-off read from the data, not from the text of the source, unless noted: active = inhibition above about 19%; inactive = the rest.

SMILES	FAK blocker	sdo1 growth	S1P2 ag	GALR2 blocker	S1P2 antag	GALR2 ag	FAK inh conf
CC(C)(C)c1nc(SCC(=O)Nc2ccc3c(c2)OCCO3)c2ccccc2n1	19*	-0.86	-3	0	-3	-1	8
Cc1n[nH]c(C)c1CCCOc1ccccc1	50*	-0.3	-3	-4	3	0	3
C/C=C(/C)C(=O)O[C@@H]1[C@H](OC(C)=O)c2c(ccc3ccc(=O)oc23)OC1(C)C	x	-0.25	x	1	x	2	x
COc1cccc(-n2cnc3scc(-c4cccs4)c3c2=O)c1	-1	-1.3	1	5	-42	-3	x
Brc1cccc(OCCCCN2CCCCC2)c1	x	-1.3	x	6	x	-2	x
O=c1cc(-c2cccs2)oc2ccc(Cl)cc12	15	-0.48	-2	4	4	-1	x
CCCc1cc(C(N)=O)c(NC(=O)c2ccco2)s1	27*	-1	-4	6	-14	-4	10
COc1cccc(N2C(=O)CC(N3CCC(C(N)=O)(N4CCCCC4)CC3)C2=O)c1 (stereo not given)	-1	0.72	-3	-7	-7	-2	x
COc1ccccc1/C=C/C=N/NC(=O)c1ccc(=O)n(C)c1	x	0.89	x	0	x	-1	x
O=C(CNC(=O)c1ccco1)NCC(=O)OCc1ccc(Cl)cc1	39*	0.82	-5	-7	-25	-1	1
CC(=O)Nc1ccc2[nH]c(C)cc(=O)c2c1	81*	1.1	-2	-4	11	-1	6
CCCN(CCC)C(=O)CSc1nc2n[nH]c(C)c2c(=N)n1-c1ccc(OC)cc1	22*	-0.37	3	-16	19	1	3
COc1ccccc1C(=O)NCCCN1CCCC1=O	6	0.96	-6	-29	7	-2	x
Cc1ccc(-n2c(C)cc(C(=O)COc3c(CO)cc(F)cc3CO)c2C)cc1C	x	0	x	-10	x	-1	x
CCOc1ccccc1-c1nc(-c2ccc(NC(=O)c3ccc(Br)o3)cc2)no1	-1	-0.15	-4	1	-3	4	x
O=S(=O)(c1ccc(Br)s1)n1cccn1	4	1.1	-1	-7	9	-2	x
O=C(Nc1ccc(Cl)cc1)c1cccs1	1	-0.13	-1	14	10	0	x
N#CC1=C(N)Nc2ncnn2C1c1ccccc1 (stereo not given)	x	-0.03	x	-1	x	0	x
C=CCN1C(=O)/C(=C2/C(=O)N(CC(=O)O)c3ccccc32)S/C1=N/c1nccs1	22*	0.42	-8	-6	14	-2	10
CCOc1ccccc1NC(=S)NCC1CCCO1 (stereo not given)	x	0.01	x	5	x	-1	x
CCCc1cc(C(N)=O)c(NC(=O)C2CCCO2)s1 (stereo not given)	1	-0.54	-5	16	4	-3	x
COc1cc([N+](=O)[O-])ccc1NC(=O)CC(C)C	x	0.84	x	-8	x	-1	x
CCOC(=O)c1cnc2ccc(C(=O)OC)cc2c1Nc1ccc2c(c1)OCCO2	36*	0.65	-5	-10	5	-1	11
COc1ccc(OC)c(NS(=O)(=O)Cc2ccccc2)c1	46*	0.66	1	-7	-6	-1	32*
O=C(N1CCOCC1)N1c2ccccc2Sc2ccccc21	40*	-1.1	-8	-1	25	-2	2
SMILES	FAK blocker	sdo1 growth	S1P2 ag	GALR2 blocker	S1P2 antag	GALR2 ag	FAK inh conf
CSc1nc(SCCO)c2sc3nc(-c4ccco4)c4c(c3c2n1)CC(C)(C)OC4	28*	0.08	7	8	-18	6.3*	1
CC(=O)Nc1ccc(N=Cc2nc(-c3ccc(C)cc3)oc2O)cc1	24*	-0.25	2	-8	-6	0	12
CCN(CC)C(=O)CSc1nc2c(sc(=S)n2Cc2ccco2)c(=O)n1-c1ccccc1	20*	-0.31	-4	-11	9	1	4
Cc1ccc(-c2cc(C(F)F)n3ncc(C(=O)N4CCN(c5cccc(C)c5C)CC4)c3n2)cc1	-1	-1.4	-1	4	0	0	x
CC1=CC(=C2C(=O)c3ccccc3C2=O)C=C(C)N1Cc1ccco1	24*	0.36	-8	10	3	1	5
N#Cc1c(-c2ccco2)cc(-c2cccnc2)nc1N	20*	0.62	12	-7	-13	1	6
O=C(NCCc1ccc2c(c1)OCCO2)c1ccc(F)cc1	x	0.53	x	-4	x	1	x
Cc1cc(C)nc(SC2=CS(=O)(=O)c3ccccc32)n1	-1	-0.19	-7	7	-12	-2	x
Cc1nn(CC(=O)Nc2ccc3c(c2)oc2ccccc23)c(=O)c2ccccc12	29*	-0.29	-7	-3	0	-2	16
CCCCn1c(N)c(S(=O)(=O)c2ccc(C)cc2)c2nc3ccccc3nc21	x	-0.19	x	-4	x	0	x
COc1ccc(C(O)(C(=O)NNc2ccc(C)cc2)c2cccs2)cc1 (stereo not given)	0	-0.93	-7	-2	6	-1	x
CC(Sc1nnc(Cc2cccs2)n1C1CCCCC1)C(N)=O (stereo not given)	26*	-0.13	-8	5	1	-3	-1
COc1ccc(N2CCN(C(=O)CCNS(=O)(=O)c3ccc4c(c3)CCC(=O)N4)CC2)cc1	x	-0.52	x	5	x	-1	x
CSc1nc2ccc(NC(=O)CSc3nnc(N)s3)cc2s1	3	0.91	-3	-10	-1	-1	x
Clc1ccc2[nH]cc(-c3nnnn3-c3ccccc3)c2c1	33*	-1.7	-7	10	-33	-2	20*
COc1ccc(C2OC(=O)CC2C(=O)NC2CCCCCC2)cc1OC (stereo not given)	21*	0.06	-9	-5	9	-3	2
COC(=O)C1=C(C)NC2=C(C(=O)CC(c3cccs3)C2)C1c1ccsc1 (stereo not given)	22*	-0.29	-6	-8	-5	-1	21*
CCOc1ccccc1-c1nc(-c2ccc(NC(=O)Cc3ccc(OC)cc3)cc2)no1	25*	-0.67	-7	-7	10	3	8
O=C(COC(=O)C1CC(O)CN1S(=O)(=O)c1ccc(Cl)cc1)c1cccc(Cl)c1 (stereo not given)	x	-0.09	x	-9	x	-1	x
COc1ccc(CNC(=O)C(C)N(Cc2ccco2)C(=O)c2snc(C(N)=O)c2N)cc1 (stereo not given)	11	0.71	-5	-5	12	0	x
O=C(Nc1cccc(Cl)c1Cl)c1ccc(-c2ccccc2)cc1	-1	-0.33	-7	-3	5	-3	x
O=C(Nc1ccccc1C(=O)NCc1ccc(Cl)cc1)c1ccco1	27*	-2.1	-9	-14	1	-2	2
COc1cccc(Nc2ncnc3nc[nH]c23)c1	23*	0.26	-6	2	23	-1	5
O=C(CSc1nnc(Cc2cccs2)n1C1CCCCC1)N1CCN(C(=O)c2ccco2)CC1	-2	0.69	-4	-11	20	0	x
CCOC(=O)C(=CNc1cccc(N)n1)C(=O)OCC	1	-0.54	-4	-22	-10	0	x
c1coc(-c2nc(-c3ccco3)c(-c3ccco3)nc2-c2ccco2)c1	99*	-1.6	-2	-12	10	1	3

High-throughput results from PubChem.
